The values that follow come from ChEMBL document CHEMBL3988442, “University of Dundee, Small-Polar-MMV Screening Library” (2021).

Screen size: about 68,000 compounds; about 25 (0.04%) showed an effect of 50% or more. The list comes from a sample in which strong results are over-represented; it also holds similar structures and randomly drawn compounds.

The target of this test is T1, Methionyl-tRNA synthetase, putative (Leishmania donovani (strain BPK282A1)) (UniProt E9BF75).
T1 sequence (whole entry): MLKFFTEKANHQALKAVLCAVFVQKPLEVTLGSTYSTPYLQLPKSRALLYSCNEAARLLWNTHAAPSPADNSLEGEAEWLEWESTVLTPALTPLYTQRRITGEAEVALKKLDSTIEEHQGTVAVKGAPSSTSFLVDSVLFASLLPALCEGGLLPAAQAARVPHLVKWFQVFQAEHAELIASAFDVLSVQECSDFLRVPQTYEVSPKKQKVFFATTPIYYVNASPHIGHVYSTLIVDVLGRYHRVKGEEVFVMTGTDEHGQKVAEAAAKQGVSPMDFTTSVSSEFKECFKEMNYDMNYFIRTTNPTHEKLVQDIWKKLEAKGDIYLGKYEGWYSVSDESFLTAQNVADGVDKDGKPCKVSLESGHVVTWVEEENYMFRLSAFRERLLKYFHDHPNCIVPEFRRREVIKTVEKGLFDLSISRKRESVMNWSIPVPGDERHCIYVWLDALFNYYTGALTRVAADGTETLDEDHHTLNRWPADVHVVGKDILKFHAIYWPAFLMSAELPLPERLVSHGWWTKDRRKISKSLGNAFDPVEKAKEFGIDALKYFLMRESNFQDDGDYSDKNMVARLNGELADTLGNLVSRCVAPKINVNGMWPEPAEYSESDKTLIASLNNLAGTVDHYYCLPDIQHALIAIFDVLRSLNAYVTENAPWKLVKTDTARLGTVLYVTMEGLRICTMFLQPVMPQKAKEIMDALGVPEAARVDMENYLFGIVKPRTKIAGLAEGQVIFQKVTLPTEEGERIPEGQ
The test can be described thus: Leishmania donovani Methionine tRNA synthetase (LdMetRS):v6. Primary screen assay. It is filed as functional. Details: conc 80 nM, time 150 minutes.
As usually defined, the inhibition is the change of the read-out against control, counted positive when it falls. With `CNS(=O)(=O)c1ccc(CNC(=O)C2CCCO2)cc1` (stereo unspecified), the inhibition is -0.269%. For the compound `Cn1ccnc1CN1C[C@H]2CN(S(C)(=O)=O)CCN2C1=O`, the inhibition came out at 12%. To `O=C(NC1CC1)N1C[C@@H]2CCN(C(=O)c3cscn3)[C@@H]2C1` belongs 0.546%; to `CCCC(C)NC(=O)c1ccc(-c2ccco2)[nH]c1=O` (stereo unspecified), 9.58%. `Cc1nonc1CC(=O)N1C[C@@H]2CC[C@H](C1)N(Cc1ccccc1)C2=O`: the inhibition is 6.88%. To `O=C1NC[C@]2(CC[C@@H](C(=O)N3CCC(O)CC3)CC2)Oc2ccccc21` belongs 17.4%; to `Cc1nnc([C@H]2C[C@H]3CN(C(=O)Cc4ccc(F)cc4)CC[C@@H]3O2)o1`, 18.5%; to `CCN1Cc2nc(OC)c(CNC(=O)C3CCS(=O)(=O)CC3)cc2C1=O`, -0.86%. To `Cc1cccnc1NC(=O)NCc1ccc(N2CCNC(=O)C2)cc1` belongs 50.6%. For the compound `CC(=O)N1[C@H](Cn2cncn2)C[C@@H]2CN(Cc3ccncc3)CC[C@@H]21`, the inhibition was 5.54%. Turning to `CNc1cc(-c2ccc(COCCN)cc2)c2cc[nH]c2n1`, the inhibition worked out at 33.4%. Consider `Cc1occc1C(=O)N1CCO[C@H]2[C@H](Oc3cccnc3)CC[C@@H]21`, for which the inhibition was determined as 3.85%.

On to `Cc1oncc1C(=O)N1CC[C@H]2[C@@H]1CCC(=O)N2CC1CCOCC1`, for which the inhibition amounted to 13.7%. With `O=C(C[C@@H]1COC[C@H]2CN(Cc3ccc(F)cc3)C[C@@H]12)N1CCCC1`, the inhibition came to 13%.

As for `CC(C)N1[C@H](CN2CCCC2)C[C@@H]2CN(Cc3cnn(C)c3)CC[C@@H]21`, the inhibition turned out to be 12.3%. To `CCCSCC(=O)N1C[C@@H]2CC[C@H](C1)N(Cc1ccccn1)C2=O` belongs -1.42%; to `c1csc(CN2C[C@@H](n3cccn3)[C@H]3OCCC[C@H]32)c1`, 10.1%.

Turning to `O=C1CC[C@H]2CN(c3ncccc3F)CC[C@H]2N1CCc1ccccc1`, the inhibition is -0.347%. To `Cc1cc(C)n(-c2nc(NCCCO)c3c4c(sc3n2)CCCC4)n1` belongs 59.5%. As for `Cc1nc(COC[C@@H]2CC[C@H]3[C@H](CCN3S(C)(=O)=O)O2)cs1`, the inhibition came to 15.2%.

With `O=C1C[C@H]2CC[C@@H](CN1)N2C(=O)CCc1ccc2c(c1)OCO2`, the inhibition was 17%.

Take `COCCN1CCN(Cc2ccc(F)c(C)c2)[C@H]2CS(=O)(=O)C[C@H]21`: the inhibition stood at 0.741%. To `Cc1ccccc1C(=O)N1C[C@@H]2CCN(c3cccnc3)C[C@@H]2C1` belongs 10.5%; to `N#Cc1cccc(CN2C[C@H](NC(=O)C3CC3)[C@H]3OCCC[C@H]32)c1`, 10.6%; to `OCC1N(Cc2ccc(F)cc2)[C@H]2CC[C@]1(O)CC2` (stereo partly specified), 12.3%. Consider `CN(C)CCNC(=O)c1ccc2ccc(N(C)CC3CC3)n2c1`, for which the inhibition is 25.3%.

`CNC(=O)CC1COCCN1C(=O)C1(c2ccc(Cl)cc2)CCC1` (stereo unspecified): the inhibition was determined as 7.45%. To `Cc1nc([C@H]2C[C@@H]3CCN(C(=O)c4ccnnc4)C[C@H]3O2)sc1C` belongs 17%; to `CNC(=O)[C@@]12CCC3(CCNCC3)[C@@H]1CN(S(C)(=O)=O)C2`, 18.3%. To `NCC1CCN(C2CCN(c3ccc(-c4ccco4)cc3)CC2)C1` (stereo unspecified) belongs 52.7%. To `O=C(c1ccco1)N1C(CN2CCOCC2)[C@]2(O)CC[C@H]1CC2` (stereo partly specified) belongs 15.1%; to `Cc1cc(C)n(C2=NC(NCCC(C)C)c3c(sc4c3CCCC4)N2)n1` (stereo unspecified), 16.4%.

As for `O=S1(=O)C[C@@H]2[C@H](C1)N(Cc1cc(F)cc(F)c1)CCN2CCO`, the inhibition came out at 1.27%. To `CC1COc2ccccc2N1C(=O)c1cscn1` (stereo unspecified) belongs 12.4%; to `CC1CCN(c2ccc(C(=O)N3CCCC3c3ccc[nH]3)cn2)CC1` (stereo unspecified), 78.5%.

With `Cc1oc(C(C)C)cc1C(=O)N1C[C@H]2CC[C@@H]1CN(c1ncccn1)C2`, the inhibition was determined as 7.9%. Take `COc1ccc(CN2CCO[C@H]3[C@H](OCCN4CCCC4)CC[C@@H]32)cc1`: the inhibition turned out to be 6.3%. Take `Cn1cc(CN2CC[C@H]3O[C@@H](C(=O)NC4CC4)CC[C@H]32)cn1`: the inhibition is 3.76%. With `CC1CCN(c2ccc(C(=O)N3CCCC3c3nncn3C)cn2)CC1` (stereo unspecified), the inhibition was 4.75%. To `O=C(NC1CC1)[C@H]1C[C@@H]2CCN(Cc3ccc4c(c3)OCO4)C[C@@H]2O1` belongs 1.31%; to `CN(C)C(=O)[C@@H]1CCO[C@@H]2CCN(CCOCc3ccccc3)C[C@H]21`, 1.54%. To `CCn1cc(CN2C[C@H]3CC[C@@H]2CN(C(=O)C2CCC2)C3)cn1` belongs 12.2%.

With `Oc1ccc(N(CCc2ccccc2)CCn2cncn2)cc1`, the inhibition was 70%.

Regarding `O=C(NCc1ccco1)[C@H]1CC[C@@H]2[C@@H](CCN2c2ncccn2)O1`, the inhibition amounted to 3.27%.

On to `Cc1ccc(S(=O)(=O)N2C[C@H]3C[C@H](NC(=O)c4ccn(C)n4)[C@H]3C2)cc1`, for which the inhibition came out at 11.3%. To `Cc1cnn(CCNCc2c(C)nn(CCO)c2C)c1` belongs 105%. With `COC(=O)CCNC(=O)c1cccc(C(=O)N(C)c2ccccc2)c1`, the inhibition was 31.7%. For the compound `N#Cc1cccc(C(=O)N2CC[C@H]3[C@H]2CCN3CC2CCOCC2)c1`, the inhibition is 9.34%. Turning to `Cc1cncc(C(=O)N2C[C@H]3CCC[C@@]3(COc3ccccn3)C2)c1`, the inhibition came out at 8.5%. With `O=C(N[C@@H]1CN(c2ncccn2)[C@@H]2CCCO[C@@H]21)c1cscn1`, the inhibition is 13.6%. To `O=C(N1CCCC(n2cncn2)C1)C1(c2ccc(Cl)cc2)CCC1` (stereo unspecified) belongs 15.4%; to `CNc1ccnc(N2C[C@@H]3CC[C@H](C2)N(CCOC)C3=O)n1`, -4.82%; to `Cc1oncc1C(=O)N1CC[C@H]2[C@@H]1CCC(=O)N2c1cccnc1`, 17.6%. In the case of `COCCNc1nc(-n2nc(C)cc2C)nc2sc3c(c12)CCCC3`, the inhibition is 9.06%. For the compound `CCC1=N[C@@]2(CC[C@@H]3CN(C(=O)NC(C)C)C[C@@H]32)C(=O)N1C`, the inhibition stood at 12.4%. To `CCN(CC)S(=O)(=O)CCNc1nnc(C(C)C)s1` belongs -0.621%; to `O=C(N1CCOCC(O)C1)C1(c2ccc(Cl)cc2)CCC1` (stereo unspecified), 123%; to `CS(=O)(=O)NC[C@]12COC[C@H]1CN(CCc1ccccc1)C2`, 13.1%.

`Cc1ccccc1C(=O)NCc1ccc(N2CCNC(=O)C2)cc1`: the inhibition was 14.1%. To `CCS(=O)(=O)N1C[C@H]2CCC[C@@]2(COc2ccccn2)C1` belongs 12.9%; to `CCc1[nH]c2c(CNc3cncc(C(=O)OC)n3)cc(C)cc2c1C`, 123%; to `COCCCN1C(=O)CC[C@H]2CN(c3cnc4ccccc4n3)CC[C@H]21`, -5.03%. Turning to `Cc1cnn(CCNCc2c(C)nn(Cc3ccccc3)c2C)c1`, the inhibition amounted to 9.32%. To `CC(=O)N1CC[C@@]2(C(=O)Nc3ccccc3)CCN(S(C)(=O)=O)CC[C@@H]12` belongs 8.93%. To `O=C(NC1CC1)[C@H]1CC[C@@H]2[C@@H](CCN2Cc2ccsc2)O1` belongs 6.67%; to `CN(C)C(=O)NCc1cc2n(n1)CCN(C[C@H]1[C@@H]3CNC[C@@H]31)C2`, 12%.

As for `CCS(=O)(=O)N1CC[C@H]2O[C@H](c3nc(C)no3)CC[C@H]21`, the inhibition was determined as 21%. For the compound `Cc1noc([C@@H]2C[C@H]3OCC[C@H]3N(Cc3sccc3C)C2)n1`, the inhibition stood at 10.5%. To `Cc1cccc2nc(C(=O)N3CCCC[C@]4(C)NC(=O)CC[C@H]34)cn12` belongs 13.5%; to `Cc1nc([C@@H]2C[C@@H]3CCN(C(=O)Cc4ccsc4)C[C@H]3O2)no1`, 8.15%; to `O=C1NC(c2ccccc2)=N[C@@]12CC[C@@H]1CN(S(=O)(=O)C3CC3)C[C@@H]12`, 6.19%. To `CC(=O)N1CCN(c2ccc3ccc(C(=O)NC4CCCC4)cn23)CC1` belongs 52.9%; to `CC(CN1CCCC1=O)NC(=O)c1ccc(-c2ccco2)[nH]c1=O` (stereo unspecified), 16.8%. On to `Cc1cccc(N2CC[C@@H]3[C@@H](CO[C@H]3CNC(=O)c3ccco3)C2)n1`, for which the inhibition is 13.1%. To `CN1CCCC[C@@H]2[C@H]1[C@@H](c1ccccc1)CCN2C(=O)c1ccncc1` belongs 12.5%.

Consider `Cc1ccc(CN2CC[C@H]3OCC[C@@]3(C(=O)N3CCCO3)C2)o1`, for which the inhibition was 6.85%. Turning to `CCS(=O)(=O)NC[C@]12COC[C@H]1CN(Cc1ccsc1)C2`, the inhibition was determined as 7.3%. Take `O=C(NC1CC1)[C@@H]1CCO[C@@H]2CCN(CC3CCC3)C[C@H]21`: the inhibition was 16.2%. For `NC(=O)N1CC[C@H]2CO[C@H](CNC(=O)c3ccnnc3)[C@H]2C1`, the inhibition came to 15%.

`CCc1c(C(=O)N2C[C@H]3CC[C@@H]2CN(c2cnccn2)C3)csc1C`: the inhibition is 13.4%. Regarding `Cc1cnn(CCNCc2ccccc2F)c1`, the inhibition was 13%. Turning to `CSc1ncccc1C(=O)N1C[C@H]2CC[C@@H]1CN(C(=O)N(C)C)C2`, the inhibition was 16.9%. With `CN(C)C(c1ccccn1)[C@H]1CC[C@H](CNC(=O)C2CC2)CC1` (stereo partly specified), the inhibition is 16%. To `COc1cccc(-c2noc3c2CN(c2ncnc4c2CCC4)CC3)c1` belongs 52.3%; to `O=C(NCC1CCOCC1)[C@@H]1CC[C@@H]2[C@@H](CCN2Cc2ccncc2)O1`, 19.3%; to `CC(C)c1nc(N2CCC(N3CCCCCC3)CC2)c2cnn(C)c2n1`, 56.4%. As for `Cc1noc([C@@]23CCO[C@@H]2CCN(C(=O)c2cc(C)c(C)s2)C3)n1`, the inhibition was 8.14%. To `CC(C)CN1Cc2nc(N3CCC(O)CC3)ncc2C1=O` belongs 7.08%. To `COC(=O)CNC(=O)c1cccc(C(=O)N(C)c2ccccc2)c1` belongs 95%. To `CCOCC(=O)N1CC[C@H]2OCC[C@@]2(COc2ncccc2F)C1` belongs 6.53%; to `CN1CCC(CO[C@H]2CN(C(=O)c3cccn3C)[C@@H]3COC[C@H]23)CC1`, 8.4%.

With `CCCN1C[C@H]2CC[C@@H]1CN(C(=O)c1ccc(N(C)CCO)cc1)C2`, the inhibition came to 12.9%. In the case of `CCCN1CCN(Cc2cccc(OC)c2)[C@H]2CS(=O)(=O)C[C@H]21`, the inhibition was 12.4%. To `CC1COc2ccccc2N1C(=O)CCc1cscn1` (stereo unspecified) belongs 59%; to `CC1=N[C@@]2(CC[C@@H]3CN(Cc4ccccc4C)C[C@@H]32)C(=O)N1CC1CC1`, 6.09%; to `CC(C)=CCN1C[C@@H]2CN(C(=O)c3cnccc3C)C[C@]2(C(=O)O)C1`, 8.52%. To `Cc1nc(C)n(CC2CCCN2Cc2nc(C)c3ccccc3n2)n1` (stereo unspecified) belongs 57%; to `O=C(N1CCC(O)(C(F)(F)F)C1)C1(c2ccc(Cl)cc2)CC1` (stereo unspecified), 8.1%. To `CC1=N[C@@]2(CC[C@@H]3CN(CC4CC4)C[C@@H]32)C(=O)N1CC(C)C` belongs 14.9%; to `CN(C)CCN1C[C@@H]2CN(S(=O)(=O)c3ccccc3)C[C@@H]2C1=O`, 17.1%; to `CC(C)CC(=O)N1CC[C@@H]2[C@H](CC1)N(Cc1cccnc1)CCS2(=O)=O`, 15.2%. `Cc1nnc(NC(=O)NCc2ccc(N3CCNC(=O)C3)cc2)s1`: the inhibition stood at 9.92%. To `O=S(=O)(NCCSc1nncn1C1CC1)c1ccccc1` belongs 3.73%. To `Cc1cnn(CCNCc2c(C)nn(C)c2Cl)c1` belongs 15.4%; to `Cc1ccc(CN2CC[C@H]3CO[C@H](CN(C)C)[C@H]3C2)o1`, 15.1%. To `CCC(=O)N1CC[C@@H]2[C@H](CC1)N(Cc1cccc(C)n1)CCS2(=O)=O` belongs 14.2%.
